In all, about 650,000 compounds went through this assay and about 6,800 (1%) were called active. For the sample, actives were picked, then their nearest neighbours and some compounds at random. Values without a mark were called inactive. Cut-off read from the data, not from the text of the source: active = activation above about 4.9%; inactive = the rest.

Sequence of G-protein coupled receptor 151 (Homo sapiens) (Q8TDV0 whole entry, looked up): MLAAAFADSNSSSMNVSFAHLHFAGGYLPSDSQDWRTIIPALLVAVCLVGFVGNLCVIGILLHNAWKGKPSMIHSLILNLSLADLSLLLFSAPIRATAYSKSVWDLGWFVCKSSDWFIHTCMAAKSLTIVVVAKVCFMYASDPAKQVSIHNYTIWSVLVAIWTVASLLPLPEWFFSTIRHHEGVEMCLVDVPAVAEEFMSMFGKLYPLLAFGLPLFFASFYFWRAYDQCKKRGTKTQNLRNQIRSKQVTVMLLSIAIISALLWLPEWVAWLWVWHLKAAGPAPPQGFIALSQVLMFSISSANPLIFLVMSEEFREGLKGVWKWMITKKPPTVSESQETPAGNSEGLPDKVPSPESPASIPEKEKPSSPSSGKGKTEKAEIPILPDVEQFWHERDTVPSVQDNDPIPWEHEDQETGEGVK

This experiment concerns the target G-protein coupled receptor 151 (Homo sapiens) (UniProt Q8TDV0). Put plainly: activates the human receptor GPR151, primary screen, cell-based, PathHunter beta-arrestin, luminescence (AID 1508602).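 Note: 0% = median of compound wells and 100% = cells with positive control.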 To be noted: PathHunter beta-arrestin GPR151 cells, at 11.2 µM, active compounds read high.
On to `CC(C)Oc1ccc(C(=O)Nc2sc3c(c2C(N)=O)CCCC3)cc1`, for which the activation was -0.378%. As for `Cc1ccc(S(=O)(=O)NCC(c2cccnc2)N2CCN(c3ccc(F)cc3)CC2)cc1` (stereo unspecified), the activation was 4.96% (active). As to `NC(=O)c1ccc(NC(=O)CSc2nc(N)c(NC(=O)c3ccccc3)c(=O)[nH]2)cc1`, the activation was -0.254%. For the molecule `CCN(CC)c1nc(Nc2ccccc2)nc(N2CCOCC2)n1`, the activation is -0.263%. Under `COC(=O)C1=CN(Cc2ccc(OC)cc2)C=C(C(=O)OC)C1c1ccc(O)c(OC)c1` stands 1.75%. As to `COc1ccc(Cn2cc[nH]c(=O)c2=O)cc1`, the activation is -0.548%. For the molecule `COCCN1C(=O)c2ccc(C(=O)Nc3ccc(C(=O)O)cc3)cc2C1=O`, the activation is -0.197%. In the case of `Cc1c(C(=O)Nc2nnc(C3CC3)s2)oc2ccc(Br)cc12`, the activation is -0.544%.

Take `Cc1cccc(Nc2nc(-c3ccc(I)cc3)cs2)c1`: the activation was -1.86%.

Regarding `Cc1ccc2c(CC(=O)N3CCc4ccccc4C3)cc(=O)oc2c1`, the activation is -1.02%. For the molecule `Nc1[nH]c(=O)[nH]c(=O)c1N=Nc1cccc(Br)c1`, the activation was -1.15%.

Take `Cc1cccc(NC(=O)CSc2nc3[nH]ncc3c(=O)[nH]2)c1`: the activation was 5.01% (active). As for `CC1=NOC(=O)/C1=C/c1ccc(-c2cc(C)c(C)cc2[N+](=O)[O-])o1`, the activation was 0.0267%. As for `CCCCc1ccc(NC(=O)CN2C(=O)C(C)SC(C)C2=O)cc1` (stereo unspecified), the activation is 6.11% (active).

Take `COc1ccc(-c2noc(N3CCCC(C(=O)NCCCN4CCC(C)CC4)C3)n2)cc1` (stereo unspecified): the activation is -1.28%.

As for `COc1cccc(NC(=O)CN(C)S(=O)(=O)c2ccc3c(c2)SCC(=O)N3)c1`, the activation is 5.58% (active). Under `CC/C(=N\N=C1/NC(=O)C(CC(=O)O)S1)c1ccc(C)cc1` (stereo unspecified) stands -1.1%; under `CCOc1cc2c(cc1OCC)C(c1ccc3ccccc3c1)NCC2` (stereo unspecified), 5.53% (active); under `COc1ccc(NC(=O)Cn2c(=O)n(-c3ccc(F)cc3)c(=O)c3sccc32)cc1`, -0.363%. In the case of `Cc1ccc(C)c(NC(=O)C(Cc2ccccc2)N2C(=O)c3cccc([N+](=O)[O-])c3C2=O)c1` (stereo unspecified), the activation is 1.63%. For the molecule `CC(C)(C)c1ccc(C2/C(=C(/O)c3ccccc3)C(=O)C(=O)N2c2ccc(OCC(=O)O)cc2)cc1` (stereo unspecified), the activation is -0.849%. For `CCSc1nnc(CC(N)=O)c2ccccc12`, the activation is -0.522%. On to `COC(=O)c1c(NC(=O)/C(C#N)=C/c2cccs2)sc2c1CCCC2`, for which the activation is -2.04%. For the molecule `O=C1NCCN(Cc2ccc(-c3ccccc3)cc2)C1CC(=O)N1CCCCC1` (stereo unspecified), the activation is 12.2% (active). As for `Cc1c(C(=O)Nc2ccc(F)cc2Cl)sc2ncn(CC(=O)N3CCOCC3)c(=O)c12`, the activation is -1.55%. In the case of `CN(C)CCNC(=O)C(=O)NCC1OCCCN1S(=O)(=O)c1ccc(F)cc1` (stereo unspecified), the activation is -0.149%.

The record behind these values is PubChem BioAssay AID1508602 (The Scripps Research Institute Molecular Screening Center, 2020).
